# Data from PubChem BioAssay AID1259318 (Sanford-Burnham Center for Chemical Genomics, 2017).
# Among all 370,000 compounds or so, about 3,000 (0.81%) were called active.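 How the source made its calls: active means activity above about 14% (limit read from the data; passing the limit was not always enough); inactive means the rest.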 For the sample, actives were picked, then their nearest neighbours and some compounds at random.
# Target: Nuclear receptor subfamily 1 group D member 1 (Homo sapiens) (UniProt P20393)
# Sequence (P20393 whole entry, looked up): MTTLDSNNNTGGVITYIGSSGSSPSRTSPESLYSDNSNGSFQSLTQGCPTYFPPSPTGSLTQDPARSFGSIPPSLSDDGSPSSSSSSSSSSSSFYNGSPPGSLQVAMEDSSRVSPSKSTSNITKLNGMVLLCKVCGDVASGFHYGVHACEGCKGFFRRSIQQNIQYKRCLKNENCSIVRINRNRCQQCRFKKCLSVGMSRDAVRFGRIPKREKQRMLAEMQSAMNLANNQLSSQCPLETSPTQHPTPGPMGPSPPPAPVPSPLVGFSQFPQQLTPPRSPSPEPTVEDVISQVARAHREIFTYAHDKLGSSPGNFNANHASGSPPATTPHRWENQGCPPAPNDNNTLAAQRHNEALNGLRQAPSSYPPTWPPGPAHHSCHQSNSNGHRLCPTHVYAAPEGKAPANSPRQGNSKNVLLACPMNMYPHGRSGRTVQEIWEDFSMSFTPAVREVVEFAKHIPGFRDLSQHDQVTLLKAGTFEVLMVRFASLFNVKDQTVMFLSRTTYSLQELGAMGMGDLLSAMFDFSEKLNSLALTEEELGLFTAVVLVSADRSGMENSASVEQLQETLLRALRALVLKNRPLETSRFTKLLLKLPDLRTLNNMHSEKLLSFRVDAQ
# Test: Rev-erbα–DNA interaction modulation – biochemical, FITC-DNA, fluorescence polarization, uHTS, primary screen (AID 1259318);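 further: 0% = DMSO wells with 35 nM protein and 100% = DMSO wells with 750 nM protein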
# Conditions: Rev-erbα–FITC-DNA binding, 90 min, at 10 µM, hits give high values
row,SMILES,activity
1,COc1ccc(C(=O)COC(=O)C(O)c2ccccc2)c(OC)c1 (stereo unspecified),7.39% (inactive)
2,Cc1ccc(S(=O)(=O)c2c[nH]c3ccc(Cl)cc3c2=O)cc1,136% (active)
3,Cc1ccc(NS(=O)(=O)c2ccc3c(c2)NC(=O)CO3)cc1,1.74% (inactive)
4,C=CCNC(=O)CC12CC3CC(C1)CC(CC(=O)NCC=C)(C3)C2,27.5% (active)
5,CCOC(=O)N1CCN(C(=O)COCc2cc(-c3ccc4c(c3)OCO4)on2)CC1,2.06% (inactive)
6,COc1ccc(CCNc2cc(C)nc3c(-c4ccc(Cl)cc4)c(C)nn23)cc1OC,7% (inactive)
7,Cn1sc(=O)c2cc(S(=O)(=O)NC3CC3)ccc21,-1.88% (inactive)
8,COc1ccc(CCNC(=O)CSc2nc(C)nc3c2oc2ccccc23)cc1OC,-3.78% (inactive)
9,Cc1ccc(NC(=O)Nc2cc(C)nn2-c2ccccc2)cc1,-3.54% (inactive)
10,CCCN1C(=O)C(NC(C)=O)c2cc(OC)ccc21 (stereo unspecified),1.76% (inactive)
11,COc1ccc(C)cc1Nc1nc(C)nc2c1oc1ccccc12,53.9% (active)
12,COc1ccc(CNS(=O)(=O)c2cc(Br)ccc2Br)cc1,6.25% (inactive)
13,CCc1ccccc1NC(=O)CSc1nnc(-c2cccs2)o1,-8.53% (inactive)
14,Cc1ccc(-c2nc3c(Cl)cc(C(F)(F)F)cn3c2Cc2cccc(Cl)c2)cc1,-1.02% (inactive)
15,Cc1ccc2c(C)c(C(=O)N3CCC(N4CCC(C(=O)NC5CC5)CC4)CC3)oc2c1,5.47% (inactive)
16,COCCn1c(C)cc(C(=O)COC(=O)/C=C/c2cccc(OC)c2)c1C,6.09% (inactive)
17,Cc1ccc(NC(=O)CSc2sc3c(O)cc(=O)[nH]c3c2C#N)cc1C,-17.5% (inactive)
18,COc1ccc(N(CC(=O)NCc2ccc(F)cc2)C(=O)CCC(=O)Nc2nccs2)cc1,-2.56% (inactive)
19,COc1ccccc1C(=O)Nc1ccnn1C1CCN(Cc2cnn(C)c2)CC1,4.21% (inactive)
20,COc1ccc(CCNc2nc3ccc(C)cc3n3cnnc23)cc1OC,41.9% (active)
21,COCc1c(C(=O)N/N=C/C2CC=CCC2)nnn1-c1nonc1N (stereo unspecified),-3.01% (inactive)
22,N#Cc1ccccc1Sc1ccccc1C(=O)OCC(=O)NC1CCCCC1,61.4% (active)
23,CCc1ccccc1NC(=O)c1cc(-c2ccc3c(c2)OCO3)on1,21.2% (active)

row,SMILES,activity
1,Cc1cc(NC(=O)CSc2nc(=O)cc(N)n2-c2ccc(F)cc2)no1,-4.08% (inactive)
2,COc1cc(/C=C/C(=O)n2cnc3ccccc32)cc(OC)c1OC,11.5% (inactive)
3,CC(C)OCCCNC(=O)CN1C(=O)/C(=C/c2ccccc2F)Oc2ccccc21,25% (active)
4,O=C(CN1CCC(NC(=O)C2CC2)CC1)Nc1ccccc1[N+](=O)[O-],-2.64% (inactive)
5,CCOC(=O)c1c(NC(=O)CN2C(=O)NC3(CCC(C)CC3)C2=O)sc(C)c1CC (stereo unspecified),21.8% (active)
6,COc1ccc(-c2nnc3n2CCCCC3)cc1,-6.25% (inactive)
7,CSc1ncnc2c1ncn2CC(=O)C1CCC2C3CCC4=CC(=O)CCC4(C)C3CCC12C (stereo unspecified),-3.58% (inactive)
8,N#Cc1ccc(C(=O)OCC(=O)NC(=O)NC2CCCCC2)cc1,-4.11% (inactive)
9,COc1cc(Cl)c(C)cc1NC(=O)COC(=O)c1cc(SC)ccc1Cl,35.7% (active)
10,COCCCNC(=O)CN1CCN(Cc2ccccc2Cl)C1=O,-7.51% (inactive)
11,CC(Sc1nnnn1C)C(=O)NC(=O)NC1CCCCC1 (stereo unspecified),6.95% (inactive)
12,C=CCOc1cccc(CNn2cn[nH]c2=S)c1,-6% (inactive)
13,CCN1C(=O)/C(=C\N2CCN(c3cccc(Cl)c3)CC2)SC1=S,877% (active)
14,CCCNC(=S)NC1CC2CCCC(C1)N2CC(C)C (stereo unspecified),1.93% (inactive)
15,COc1ccc(OC)c(C2C3=C(N=c4s/c(=C\c5cccc(O)c5)c(=O)n42)c2ccccc2CC3)c1 (stereo unspecified),-1.04% (inactive)
16,C=CCN1C(=O)[C@@H](CC(=O)NCC2CCCCC2)[C@]2(C(=O)OC)CCCCC=C12,8.08% (inactive)
17,CC(C)NC(=O)COCc1cc(-c2ccc3c(c2)OCO3)on1,3.84% (inactive)
18,Cc1ccc(CNC(=O)CC(NC(=O)c2ccccc2)c2ccccc2)cc1 (stereo unspecified),-3.7% (inactive)
19,CC(=O)N1CCCN(C2=Nc3ccccc3Sc3ccccc32)CC1,-0.32% (inactive)
20,Cc1nc(N2CCN(c3ccccn3)CC2)c2c(C)c(C(=O)Nc3ccc(F)c(Cl)c3)sc2n1,32% (active)
21,CCCS(=O)(=O)NC(=O)C1(C)CCCN(C(=O)c2cccs2)C1 (stereo unspecified),-2.98% (inactive)
22,CCCC1O[C@@H]2CC3C4CCC5=CC(=O)C=CC5(C)C4[C@@H](O)CC3(C)[C@]2(C(=O)CO)O1 (stereo partly specified),3.39% (inactive)
23,CN(CC1CCCN(CCc2cccc(C(F)(F)F)c2)C1)C(=O)c1ccc2nc[nH]c2c1 (stereo unspecified),4.2% (inactive)

row,SMILES,activity
1,CC12CCC(=O)C=C1CCC1C2[C@@H](O)CC2(C)C1CC[C@]2(O)C(=O)COP(=O)(O)O (stereo partly specified),1.93% (inactive)
2,CCC(C(=O)NC1CCCC1)N(C(=O)c1snc(C(N)=O)c1N)c1ccc2c(c1)OCCO2 (stereo unspecified),34.2% (active)
3,Cn1c(-c2sccc2OCc2cccc(C(F)(F)F)c2)n[nH]c1=S,-0.5% (inactive)
4,Oc1c(Br)cc(/C=N/NC(=S)NCC2CCCO2)cc1Br (stereo unspecified),-2.6% (inactive)
5,CCN(CCCNC(=O)c1ccc2c(c1)NC(=O)CN2C)c1cccc(C)c1,-3.82% (inactive)
6,CCn1c(=O)n2n(c1=O)[C@@]1(C=C3CCCC[C@H]32)N=C(NC(=O)c2ccccc2)N(Cc2ccccc2)[C@H]1Cc1ccccc1,-9.89% (inactive)
7,COc1ccc(-n2nc3c(N4CCC(C(=O)NCc5ccccc5)CC4)nnc(C)c3c2C)cc1,54.2% (active)
8,COc1ccc(Cl)cc1-c1cc(C(=O)Nc2cc(OC)c(OC)c(OC)c2)[nH]n1,0.68% (inactive)
9,CCOc1cccc(C(=O)Nc2nnc(-c3cccs3)s2)c1,23.2% (active)
10,CCOC(=O)c1c(NC(=O)C2CC=CCC2C(=O)O)sc(C)c1CC (stereo unspecified),-10.6% (inactive)
11,Cc1cccc([C@@H]2[C@@H]3C(=O)N(C)C(=O)[C@@H]3[C@@H]3C(=O)Nc4ccccc4C(=O)N23)c1,1.77% (inactive)
12,CCOc1cccc(C(=O)Nc2cnn(Cc3ccccc3)c2)c1,-1.52% (inactive)
13,CS(=O)(=O)Nc1cccc(C2=NN(C(=O)c3cccc(F)c3)C(c3cccs3)C2)c1 (stereo unspecified),1.7% (inactive)
14,Cc1nonc1OCCn1nnnc1N,0.14% (inactive)
15,COc1ccc(CCNC(=O)CSc2nc3c([nH]2)c(=O)n(C)c(=O)n3C)cc1,-0.29% (inactive)
16,Cc1cccc(C)c1NC(=O)CSc1nc2c([nH]1)c(=O)n(C)c(=O)n2C,3.98% (inactive)
17,CCOC(=O)Cn1c(=O)oc2cc(S(=O)(=O)NCC3CCCO3)ccc21 (stereo unspecified),-1.52% (inactive)
18,Cc1cccc(C(=O)Nc2ccccc2C(=O)NCc2cccnc2)c1,0.06% (inactive)
19,O=C(CN1CCCc2ccccc21)NCc1ccc(F)cc1,0.36% (inactive)
20,Cc1cccc(OCCC(=O)Nc2cc(S(=O)(=O)N3CCCCC3)ccc2N2CCOCC2)c1,-0.99% (inactive)
21,COc1ccc(Cn2ccc3ccc(-c4ccc5ccn(Cc6ccccc6C)c5c4)cc32)cc1,0.1% (inactive)
22,COc1ccc(CN2C/C(=C/c3ccccc3)N3C(=O)C[C@@H](c4ccccc4)N=C23)c(OC)c1,-2.77% (inactive)
23,CCOC(=O)c1cn[nH]c1NC(=S)Nc1ccccc1,-3.54% (inactive)

row,SMILES,activity
1,C=C(C)C1CC=C(C)/C(=N/NC(=O)CCCNc2cccc(C)c2)C1 (stereo unspecified),-3.69% (inactive)
2,FCOC(C(F)(F)F)C(F)(F)F,2.75% (inactive)
3,CCCCOc1ccc(N(CC(=O)NC(C)C)C(=O)CCC(=O)Nc2ccccn2)cc1,-9.8% (inactive)
4,COc1cccc(-c2cc(CNC(=O)[C@@H](Cc3ccccc3)NC(=O)[C@H]3O[C@@H](n4cnc(C(N)=O)n4)[C@H](O)[C@@H]3O)no2)c1,3.31% (inactive)
5,COc1ccc(CC(=O)Nc2ccc(-c3nnc(-c4ccc(C)cc4)o3)cc2)cc1,26.4% (active)
6,COc1cccc(N2CCN(CC(=O)Nc3ccnn3C3CCCC3)CC2)c1,5.07% (inactive)
7,Cc1cc(NC(=O)COc2ccccc2C#N)no1,5.64% (inactive)
8,C[C@H]1O[C@@H](O[C@H]2[C@@H](O)C[C@H](O[C@H]3[C@@H](O)C[C@H](O[C@H]4CC[C@]5(C)C6C[C@@H](O)[C@]7(C)[C@@H](C8=CC(=O)OC8)CC[C@]7(O)C6CC[C@@H]5C4)O[C@@H]3C)O[C@@H]2C)C[C@H](O)[C@@H]1O (stereo partly specified),2.73% (inactive)
9,C=CCN(N=Nc1cccc([N+](=O)[O-])c1)c1cccc([N+](=O)[O-])c1,9.23% (inactive)
10,Cc1ccc(S(=O)(=O)c2c[nH]c3ccc(C)cc3c2=O)cc1,4.77% (inactive)
11,CN1C(=O)c2ccc(C(=O)Nc3ccc(Br)cn3)cc2C1=O,73.7% (active)
12,O=C(COC(=O)c1ccccc1SCC(=O)NC1CCCCC1)NC1CCCCC1,70.3% (active)
13,CCCCN(CCCC)CCNC(=O)CN1C(=O)COc2ccc(S(=O)(=O)N3CCOCC3)cc21,2.87% (inactive)
14,Cc1nn(CC#N)c(=O)n1N(C)c1ncc(C(F)(F)F)cc1Cl,7.64% (inactive)
15,O=C(COc1ncnc2c(Cl)cc(Cl)cc12)N1CCN(S(=O)(=O)c2ccccc2)CC1,25.2% (active)
16,CCN(CC)CCCNC(=O)c1ccc2c(=O)n(Cc3ccc4c(c3)OCO4)c(=S)[nH]c2c1,-2.35% (inactive)
17,Cc1ccc(C)c2c1cc(C)c1nnc(SCC(=O)Nc3cccc(C(=O)O)c3)n12,-2.26% (inactive)
18,Cc1ccc(NC(=O)c2cc(C)nn2-c2ccccc2)c(C)c1,2.36% (inactive)
19,COC(=O)[C@]1(C)N[C@H](CN(C)C(=O)c2ccc(C(C)(C)C)cc2)[C@@H]2C(=O)N(C)C(=O)[C@@H]21,-0.45% (inactive)
20,CC1(C)Cc2nc3sc4c(SCC(=O)NC(c5ccccc5)c5ccccc5)ncnc4c3cc2CO1,199% (active)
21,O=C1CC(C(=O)O)NC(=S)N1 (stereo unspecified),-0.01% (inactive)
22,O=C(COC(=O)c1cccc(Cl)c1Cl)NC1CCCCCC1,-4.74% (inactive)
